# Source: ChEMBL document CHEMBL3988442, “University of Dundee, Small-Polar-MMV Screening Library” (2021)
# How the values were obtained:
# [1] = molecular target: T1, Aspartate--tRNA(Asp/Asn) ligase (Mycobacterium tuberculosis (strain ATCC 25618 / H37Rv)) (UniProt P9WFW3); assay: Assay for Asp RNA synthetase-1 from Mycobacterium tuberculosis; format: functional; set-up: scale not given: direction of the effect not stated beside the values; settings: 30 µM; also: in the data most compounds retested in dose-response had high values
# T1 sequence (whole entry): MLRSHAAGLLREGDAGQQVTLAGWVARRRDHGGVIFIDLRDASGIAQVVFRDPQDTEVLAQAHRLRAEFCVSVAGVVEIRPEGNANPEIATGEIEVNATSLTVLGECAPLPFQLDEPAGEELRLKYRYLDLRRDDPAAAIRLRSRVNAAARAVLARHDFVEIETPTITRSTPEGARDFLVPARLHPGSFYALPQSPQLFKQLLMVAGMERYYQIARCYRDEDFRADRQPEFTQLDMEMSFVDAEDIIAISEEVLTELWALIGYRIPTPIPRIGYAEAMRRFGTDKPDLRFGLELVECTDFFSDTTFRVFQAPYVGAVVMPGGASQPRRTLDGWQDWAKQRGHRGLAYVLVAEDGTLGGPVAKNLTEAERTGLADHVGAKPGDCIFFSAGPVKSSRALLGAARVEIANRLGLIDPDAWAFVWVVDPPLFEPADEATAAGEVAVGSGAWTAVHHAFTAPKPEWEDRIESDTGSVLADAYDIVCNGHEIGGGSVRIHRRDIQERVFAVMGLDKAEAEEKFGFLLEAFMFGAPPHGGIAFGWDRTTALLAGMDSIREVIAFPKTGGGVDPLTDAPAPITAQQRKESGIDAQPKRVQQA
# [2] = molecular target: Shiga toxin 2 (Escherichia coli O157:H7) (UniProt P09385+P09386); assay: E. coli 0.157:H7 Shiga Toxin SOP - stx2 screening assay; format: functional; set-up: scale not given: direction of the effect not stated beside the values; settings: 30 µM
SMILES,Percent Effect [1] [%],Percent Effect [2] [%]
Cc1nc(CCCNC(=O)C2CC(=O)N(C(C)(C)C)C2)sc1C (centres undefined),-1.3,-11.5
Cc1ccc(CN(Cc2cccnc2)C2CC(C)(C)NC(C)(C)C2)s1,3.32,13.4
CC(C)Cc1cc(C(=O)N2CCCC(n3cncn3)C2)[nH]n1 (centres undefined),-3.97,2.44
COc1cc(C)nc(N2CCN(C(=O)CN(C)C3CC3)CC2)n1,0.9,-33.1
CN(C)c1cc(C(=O)N2CCN(S(C)(=O)=O)CC2)ccn1,-0.122,-36.9
O=C1CCCc2cc(-c3csc(CCN4CCOC4=O)n3)ccc2N1,-6.83,-35.7
Cc1ccc(C(=O)O)cc1S(=O)(=O)Nc1nn(-c2ccccc2)cc1C,5.61,3.87
COc1ccc(NC(=O)Cn2nc(C)c(C)cc2=O)cc1OC,-0.123,-13.1
c1nc2c(c(C3CC3)n1)CCN(CC1CCOC1)CC2 (centres undefined),3.35,-6.27
CCSCC(C)NCc1nncn1C1CCCCC1 (centres undefined),1.39,13.1
O=C(c1ccc2c(c1)OCO2)N1CCCSCC1CN1CCCC1 (centres undefined),-0.0437,-5.02
CCC1=N[C@@]2(CC[C@@H]3CN(Cc4ccccc4F)C[C@@H]32)C(=O)N1CC,3.79,-13.9
Cc1nc(CN2C[C@@H]3CN(C(=O)C4CC4)C[C@@H]3C2=O)cs1,-6.04,-17.6
O=C(c1ccnnc1)N1C[C@H]2CCC[C@@]2(COCC2CCOCC2)C1,3.07,-0.366
CCOc1ccccc1Nc1nc2c(C)nn(C)c2c(=O)n1C,1.66,-24.7
CN1CCCC1CNC(=O)CCCOCc1ccccc1 (centres undefined),0.589,23.4
Cc1nn(C)c(C)c1C1CCCN1C(=O)c1ccc(Cl)o1 (centres undefined),-1.9,-17.4
Cc1nccc(-c2cccc(NCC(=O)N3CCNC3=O)c2)n1,2.42,8.66
CN1CCCc2cc(CNC(=O)c3ccc(NC4CC4)nc3)ccc21,-3.1,-12.6

SMILES,Percent Effect [1] [%],Percent Effect [2] [%]
CCn1cc(N2Cc3nc(N4CCN(C)CC4)ncc3C2=O)cn1,-1.54,-50.9
Cc1cc(C(=O)NCC2COCc3c(C)nnn3C2)no1 (centres undefined),2.38,-17.1
Cn1cnnc1C1CCCN(C(=O)c2cc(Cl)c3c(c2)OCO3)C1 (centres undefined),-5.25,-2.91
Cc1cc(-c2cnc(NCc3cccnc3)nc2C(C)C)on1,6.13,10.2
CCCNC(=O)C(C)n1cc(Br)cn1 (centres undefined),5.47,-46.7
COC(=O)N1CCc2ccc(NC(=O)c3cn(C)nn3)cc2C1,-0.627,-90
COc1cc(C(=O)N2CCC(c3n[nH]c(C4CC4)n3)CC2)ccc1C,-0.859,3.06
Cc1nc(C)n(CC2CN(CC(=O)Nc3cccnc3)CCO2)n1 (centres undefined),-1.48,2.66
Cc1nc(C)n(CC2CCCN2CCc2cccs2)n1 (centres undefined),-0.678,-28.6
CCN(c1ccc(C(=O)N2CCCC(C)C2)cc1)S(=O)(=O)CC (centres undefined),-3.34,-10.8
CCn1c(N)nc2cc(C(=O)NCCc3ccccc3C)cnc21,7.33,-69.2
COc1cc(CN(C)C(=O)Nc2cc(C)on2)ccc1SC,2.27,-8.55
Cc1ccccc1CC(=O)N(C)C1CCCC1,-6.33,-21
COc1ccc(CN2CCN(C(C)=O)CC3(CC(=O)N(C)C3)C2)cc1 (centres undefined),1.68,-5.8
Cn1cc(N2CCCC(NCc3cccc4c3OCCCO4)C2)cn1 (centres undefined),2.49,22.1
c1nc2c(c(-c3ccsc3)n1)CCN(Cc1ccoc1)CC2,8.04,-46
Cn1cnc2c(N3CCCC3)nc(C3CCNCC3)cc21,3.17,-31.9
Cc1nc(C)n(CC2CN(Cc3cccnc3)CCO2)n1 (centres undefined),5.17,26.5
CNc1cncc(C2CCCN2C(=O)c2ccc3oc(C)cc3c2)n1 (centres undefined),0.779,-4.12

SMILES,Percent Effect [1] [%],Percent Effect [2] [%]
c1ccc(CC2CCN(Cc3ccnc(-c4cccnc4)n3)CC2)cc1,0.908,-6.53
CCNC(=O)N1CCCCC1CCO (centres undefined),-3.54,-15.4
CCNC(=O)[C@@H]1C[C@H](NC(=O)c2cncnc2C)CN1CCCSC,-2.78,-8.54
Cn1cnnc1S(=O)(=O)C1CCN(S(=O)(=O)c2c(Cl)cccc2Cl)CC1,-0.575,0.759
Cc1cccc(CN2CCC3(CCCN(C(=O)NC4CC4)C3)C2=O)n1 (centres undefined),6.63,-5.22
COc1ccc(C(C)NC(=O)NCCCn2cncn2)cc1F (centres undefined),7.3,-14.5
CC1(C(=O)N2CCOCC2)CN(Cc2ccccn2)CCO1 (centres undefined),8.77,-6.1
CCc1nnc2n1CCN(C(=O)c1cc3ccc(F)cc3nc1C)C2,1.79,8.5
CSCc1cccc(S(=O)(=O)NCCCO)c1,13.1,-26.7
CCc1nc(C)c([C@H]2CN(C)C[C@@H]2C(=O)NCCc2cnccn2)[nH]1,-1.15,-9.87
CCCc1noc(CN2CCCC2c2c(C)nn(C)c2OC)n1 (centres undefined),-5.33,4.3
CC(Cn1ccnc1)NC(=O)C1(c2ccc3c(c2)OCCO3)CCCC1 (centres undefined),-0.0286,-20.7
Cc1nnc(N2CC[C@H](OCC3CC3)[C@@H](Cc3ccccc3)C2)s1,9.93,-15.5
Cc1nnc(CN2CCN(CC(O)c3cccc(F)c3)CC2)n1C (centres undefined),-0.288,18.7
CN1CCC(NC(=O)NCc2csc(Br)c2)CC1,6.12,6.77
COc1cc(CN(C)C(=O)Cc2c(C)nn(C)c2C)ccc1OC(F)F,-2.09,-4.8
COCCOc1cccc(C(=O)N2CCCC(n3cccn3)C2)c1 (centres undefined),1.18,-14.5
Cc1cc(C)cc(NS(=O)(=O)c2cc3c(c(C(=O)O)c2)OCCO3)c1,3.19,-24.3
Cc1cnc2n1CCN(C)C21CCN(C(=O)CC(C)C)CC1,-4.25,-6.62
